SENP6 block = SENP6 protease inhibition; Q9GZR1; Recombinant SENP6 catalytic domain, aminoluciferin luminescence; inhibition, % at 10 µM; hit rate 1.8% among 330,000;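 active = inhibition above about 50% at the single tested dose, limit read from the data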;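 also: plate controls were DMSO wells with enzyme for no effect and DMSO wells lacking enzyme for full effect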
TRAIL sens C8 = sensitizes caspase-8 expressing cells to TRAIL; NB7+C8 cells + TRAIL, ATPlite viability luminescence; inhibition (viability loss, TRAIL sensitization), % at 10 µM; hit rate 1% among 360,000; AID 624354;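 active = compounds causing at least 50% loss of cell viability in the single-dose screen, relative to plate controls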
SENP7 inh = SENP7 protease inhibition. recombinant SENP7, Z-RLRGG-aminoluciferin luminescence, 40 min. AID 434973. hit rate 1.5% among 330,000. inhibition, % at 5 µM;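 active = inhibition above about 50% at the single test dose, limit read from the data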;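 also: plate controls were DMSO with enzyme for no effect and no enzyme buffer wells for full effect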
Target sequence (Q9BQF6 706-1050 limits assumed): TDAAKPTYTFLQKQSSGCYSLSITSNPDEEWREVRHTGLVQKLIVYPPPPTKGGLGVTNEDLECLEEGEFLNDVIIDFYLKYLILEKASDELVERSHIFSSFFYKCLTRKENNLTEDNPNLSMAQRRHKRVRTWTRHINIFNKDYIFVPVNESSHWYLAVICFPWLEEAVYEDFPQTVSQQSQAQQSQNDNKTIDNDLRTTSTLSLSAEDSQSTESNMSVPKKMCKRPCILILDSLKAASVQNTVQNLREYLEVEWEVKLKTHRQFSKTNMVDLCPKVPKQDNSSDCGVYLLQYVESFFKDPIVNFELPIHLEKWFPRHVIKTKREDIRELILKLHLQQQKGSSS
SENP8 block-1 = blocks the human protease SENP8. inhibition, % at 10 µM. purified SENP8, Z-RLRGG-aminoluciferin cleavage, luminescence. hit rate 1.2% among 330,000. AID 2540; in the data active = inhibition above about 50%
Target sequence (Q96LD8 whole entry, looked up): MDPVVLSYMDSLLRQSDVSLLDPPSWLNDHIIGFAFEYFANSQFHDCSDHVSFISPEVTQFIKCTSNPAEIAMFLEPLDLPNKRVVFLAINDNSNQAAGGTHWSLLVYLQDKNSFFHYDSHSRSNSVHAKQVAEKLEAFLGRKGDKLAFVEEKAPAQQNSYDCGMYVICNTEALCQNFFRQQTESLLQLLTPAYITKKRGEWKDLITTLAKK
PPC-1+TRAIL kill = kills PPC-1 cancer cells in the presence of TRAIL; cell killing (% activity), % at 4 µM or 5 µM; PPC-1 cells + TRAIL, ATPLite viability luminescence; AID 1443; hit rate 0.41% among 220,000;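 active = cell killing above 50% in the first pass at 4 µM, then a duplicate retest at 5 µM averaging 50% or more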;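 also: plate controls were cells with TRAIL plus DMSO for no effect and medium-only wells lacking cells for full effect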
SENP8 block-2 = inhibitors of human SENP8 protease; Q96LD8; recombinant SENP8, Nedd8 substrate fluorescence; inhibition, % at 20 µM; hit rate 0.64% among 360,000; AID 602440; in the data active = inhibition mostly above about 40%, no sharp cut-off; inactive = mostly below about 27%
* hit, by the source's call; i = inactive; x = no result given. A selection: hits, their analogues and other compounds. The true share with any hit is near 3%.

SMILES	SENP6 block	TRAIL sens C8	SENP7 inh	SENP8 block-1	PPC-1+TRAIL kill	SENP8 block-2
COc1ccc(-c2cc3c(=O)n(CC(=O)NCCCN4CCC(Cc5ccccc5)CC4)ncn3n2)cc1	5	83*	6	-4	x	-51
CCNC(=S)N(CCCN(C)C)Cc1cc2cc3c(cc2[nH]c1=O)OCCO3	-2	-14	-4	-3	x	-393
Cc1cc(C)cc(N=C2NC(=O)/C(=C/c3cccs3)S2)c1	5	-9	4	-4	5	22
CC(C)NC[C@@H](O)c1ccc(O)c(O)c1	7	-18	6	3	12	44*
Cc1c(-c2ccccc2)c(-c2ccc(OCCN(C)C)cc2)n2ccccc12	x	-6	x	x	x	-396
CCOC(=O)c1sc(NC(=O)c2cccc(S(=O)(=O)N3CCc4ccccc43)c2)c(C#N)c1C	3	46*	4	3	18	-1
C/C(=N/Nc1ccc(C(=O)O)cc1)c1ccc(O)c(O)c1O	-6	7	-1	-17	-8	47*
COC(=O)C1=C(C)N(Cc2ccccc2)C(=NCCc2c[nH]c3ccccc23)N[C@H]1c1cccc(C(F)(F)F)c1	-18	52*	-4	-21	x	-45
Cc1ccc(O)c(NC(=O)c2ccc3c(c2)C(=O)N(CC(C)C)C3=O)c1	-3	19	32	1	x	17
CCOC(=O)c1cnc(-n2nc(C)cc2C)nc1N(C)C	0	50*	13	-4	44	14
O=C(N/N=C/c1ccc(O)c(O)c1)N/N=C/c1ccc(O)c(O)c1	-21	55*	8	0	x	18
CCC(=O)Nc1ccc(C(=O)Cn2ncc(Cl)c(Cl)c2=O)cc1	-3	94*	-3	-4	11	0
COc1ccccc1C1N=C(c2ccccc2C)NO1 (configuration not stated)	83*	13	78*	75*	x	25
CC(=O)Nc1ccc2nc(C3CC3)n(Cc3ccc(Cl)cc3)c(=O)c2c1	26	-7	13	17	12	-12
O=C(Nc1ccc(F)c(Cl)c1)c1cc(C2CCCN(C(=O)CCc3ccccc3)C2)on1 (configuration not stated)	x	18	x	x	x	22
CC(=O)Oc1ccccc1C(=O)C=Cc1cccc([N+](=O)[O-])c1	x	65*	x	x	x	2
N/C(=N\N=C\c1ccc(Br)o1)c1nonc1N	48	-2	36	31	3	17
CCOC(=O)CSc1ncnc2c1cnn2-c1ccccc1	29	-8	12	19	18	-18
COc1cc(OC)c(C2CC(=O)N3CN(C)CSC3=C2C#N)cc1OC (configuration not stated)	-4	3	4	0	14	79*
COc1cc(C(=O)Nc2ccc(NC(=O)c3ccccc3Cl)nc2)cc(OC)c1OC	16	-8	5	20	x	14
O=C(Nc1nnc(SCC(=O)N2CCCc3ccccc32)s1)c1ccc2ccccc2c1	-14	83*	-8	-18	64*	-147
CCc1ccc(NC(=O)CCc2ccc(CC)o2)cc1	4	-17	9	-8	x	-7
COc1ccc(C(=O)Nc2ccc3[nH]ccc3c2)cc1	31	93*	47	16	x	0
COc1ccccc1C=C1CCc2ccccc2C1=O	x	77*	x	x	x	0
Cc1ccn2c(NC(=O)c3ccccc3)c(-c3ccccc3)nc2c1	6	-9	8	2	x	11
SMILES	SENP6 block	TRAIL sens C8	SENP7 inh	SENP8 block-1	PPC-1+TRAIL kill	SENP8 block-2
C/C(=N\NC(=O)c1ccco1)c1ccc(NC(=O)c2ccccc2)cc1	9	-2	-4	-4	22	-14
C/C=C(\C)C(=O)OC1[C@H](OC(C)=O)C2(CO)C(CC1(C)C)C1=CCC3C4(C)CCC(O[C@@H]5O[C@H](C(=O)O)[C@@H](O[C@@H]6O[C@H](CO)[C@@H](O)[C@H](O)[C@H]6O)[C@H](O)[C@H]5O[C@H]5O[C@H](CO)[C@@H](O)[C@H](O)[C@H]5O)[C@](C)(CO)C4CCC3(C)[C@]1(C)C[C@H]2O (some centres not stated)	x	89*	x	x	x	17
O=C(N/N=C/C(Br)=C/c1ccccc1)C(O)c1ccccc1 (configuration not stated)	-23	9	-8	-6	13	21
CC(c1ccc(F)cc1)n1c(-c2cccs2)n[nH]c1=S (configuration not stated)	11	-6	1	4	20	-155
CCOc1ccc(C(=O)Nc2cc(NC(=O)c3ccc(OCC)c(Cl)c3)cc(C(=O)O)c2)cc1Cl	-7	-1	5	3	4	3
COc1ccc(CCN2CC(C(=O)NC3CCOCC3)CCC2=O)cc1 (configuration not stated)	19	21	-5	2	x	3
CC1=NN(c2ccccc2)C(=O)/C1=C\c1c(C)[nH]n(-c2ccccc2)c1=O	2	17	7	3	12	42*
N/C(=N\OC(=O)C12CC3CC(CC(C3)C1)C2)c1ccccc1	1	60*	-8	-15	19	19
O=C1/C(=C\c2cc(Br)cc(Br)c2O)SC(=S)N1Cc1ccccc1	13	27	-5	4	x	40*
O=C1C(Cl)=C(Nc2ccccc2)C(=O)c2ccccc21	x	88*	x	x	16	-40
Cc1ccc(NC(=O)[C@H](C)NC(=O)C2CCN(C(=O)[C@@H](N)C(C)C)CC2)cc1	-1	-9	-1	-2	x	17
N/C(=N\OC(=O)Cc1cccs1)c1ccc(Cl)cc1	-2	-2	-1	-9	-8	0
Cc1ccc(C)c(C(=O)Cn2ncc(Cl)c(Cl)c2=O)c1	10	97*	5	0	26	18
CC#CC[N+](C)(C)CCCCCCCC	-24	9	7	5	2	5
Cn1cccc1/C=C1\SC(=S)N(NC(=O)c2ccc(F)cc2)C1=O	1	-2	-4	7	7	52*
O=C(Sc1cccc2cccnc12)c1ccc(F)cc1	-11	x	2	-1	58*	x
CN(C)CCCN(C(=O)c1ccc([N+](=O)[O-])o1)c1nc2cc3c(cc2s1)OCO3	9	11	6	23	x	38
c1ccc(CC2CCN(C(c3cccs3)c3nnnn3C3CCCC3)CC2)cc1 (configuration not stated)	0	-3	7	-2	42	12
CN(C)c1ccc(CC(=O)N2CCCCC2c2cc(C(=O)Nc3cccc4c3CCCC4)no2)cc1 (configuration not stated)	x	3	x	x	x	11
COc1ccc(CN=Cc2[nH]c3ccc(Br)c(Cl)c3c2O)cc1	-2	-8	0	6	-16	49*
CC1CCC(C(C)C)C(OC(=O)Cn2c(-c3ccc(F)cc3)[n+](C)c3ccccc32)C1 (configuration not stated)	-18	37	-9	-12	23	22
Cc1nc(=S)c2c([nH]1)-c1ccccc1CC21CCCCC1	-8	80*	-7	2	4	20
CC(NS(=O)(=O)c1ccc(Cl)cc1)C(=O)N1CCOCC1 (configuration not stated)	-17	-3	3	1	x	7
CN(CC(=O)Nc1cccc(F)c1)CC(=O)Nc1ccccc1[N+](=O)[O-]	13	1	-2	-2	24	10
O=C(NCCC1=CCCCC1)c1ccc(=O)oc1	-1	-10	0	2	-5	3

Screens as filed in PubChem.
